Potency and max response data for 16 compounds are collected here from PubChem BioAssay (NCATS).

A number with no mark means an inactive call. Inconclusive results are not listed. The source made the active and inactive calls. Unless noted, calls follow the shape of the dose curve; as a rule, active = well fitted curve in the direction sought with a large enough effect; inconclusive = small, poorly fitted or top-dose-only effect, or another doubt; inactive = no such curve, though single readings can be large; an effect the other way counts as inactive or inconclusive.

For test [1], the target named is T1, Hexokinase-4 (Homo sapiens) + Glucokinase regulatory protein (Homo sapiens) (UniProt P35557+Q14397). Nature of the test: qHTS assay for inhibitors of recombinant human GCK-GKRP interaction: HTRF assay (AID 743207).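 Also: 0% = DMSO with GCK present and -100% = DMSO wells lacking GCK.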 In a few lines: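 5 nM GST-GCK + 5 nM FLAG-GKRP + 2 uM S6P, pH 7.1 buffer (25 mM Hepes, 2 mM MgCl2, 25 mM KCl, 1 mM DTT, Tween/BSA); pin-transferred cpd; anti-FLAG XL665/anti-GST K; 60 min RT; HTRF.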
T1 sequence (P35557 whole entry, looked up): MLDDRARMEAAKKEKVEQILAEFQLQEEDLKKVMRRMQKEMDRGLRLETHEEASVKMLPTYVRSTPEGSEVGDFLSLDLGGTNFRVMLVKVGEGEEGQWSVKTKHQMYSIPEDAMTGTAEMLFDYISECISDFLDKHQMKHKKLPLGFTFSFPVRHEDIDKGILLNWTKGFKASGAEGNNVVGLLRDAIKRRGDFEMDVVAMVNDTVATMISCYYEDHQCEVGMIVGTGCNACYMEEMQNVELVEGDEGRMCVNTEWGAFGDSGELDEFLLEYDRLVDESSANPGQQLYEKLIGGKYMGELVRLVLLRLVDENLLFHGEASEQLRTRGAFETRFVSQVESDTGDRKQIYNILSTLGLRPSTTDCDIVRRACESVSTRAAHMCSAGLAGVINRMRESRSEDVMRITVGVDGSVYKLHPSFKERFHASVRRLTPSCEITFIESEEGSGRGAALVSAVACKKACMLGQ
T1 sequence (Q14397 whole entry, looked up): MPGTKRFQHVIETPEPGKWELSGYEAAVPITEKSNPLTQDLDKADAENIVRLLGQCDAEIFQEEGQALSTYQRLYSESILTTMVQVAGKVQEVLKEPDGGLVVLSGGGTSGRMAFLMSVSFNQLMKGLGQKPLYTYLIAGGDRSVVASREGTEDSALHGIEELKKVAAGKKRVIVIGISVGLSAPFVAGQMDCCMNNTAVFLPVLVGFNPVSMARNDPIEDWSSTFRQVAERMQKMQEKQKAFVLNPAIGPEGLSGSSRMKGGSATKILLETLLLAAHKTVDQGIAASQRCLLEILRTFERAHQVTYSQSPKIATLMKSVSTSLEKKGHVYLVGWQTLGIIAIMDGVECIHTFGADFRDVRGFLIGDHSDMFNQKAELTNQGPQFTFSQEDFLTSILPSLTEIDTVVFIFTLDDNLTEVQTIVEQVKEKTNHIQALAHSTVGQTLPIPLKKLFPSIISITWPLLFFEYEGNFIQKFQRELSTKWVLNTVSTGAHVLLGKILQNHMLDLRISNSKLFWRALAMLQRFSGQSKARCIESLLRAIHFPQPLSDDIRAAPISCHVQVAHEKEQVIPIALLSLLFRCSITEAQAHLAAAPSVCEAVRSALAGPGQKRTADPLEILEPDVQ

A short description of test [2]: qHTS Assay for Identifying Gametocytocidal Compounds (AID 743244).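 Also: % is scaled to controls: 0 for no effect and ±100 for the full control effect; actives lower the fluorescent signal which means gametocytes are killed.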 Particulars: P. falciparum 3D7 stage III-V gametocytes, alamarBlue, 72 h; max response: hits give low values. In a few lines: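 Late gametocytes (III–V), P. falciparum 3D7; 72 h drug, then 24 h alamarBlue; resazurin reduction read by fluorescence.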
Test [3] is described as follows: qHTS assay for measurement of the activity of small molecule inhibitors on Zika virus induced Caspase-3 activity in human iPSC derived neural progenitor cells (hNPCs) (AID 1224857). Also: % of control where 0% means no effect; nearly all actives have a fitted effect of over 65% in size. An outline of the steps:
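Caspase-3/7 induction by a 6-hour ZIKV infection was quantified with a luminescent Caspase-Glo 3/7 reagent incubated 30 minutes at room temperature. Compounds were preincubated with hNPCs for 1 hour; inhibition was calculated against uninfected and infected control wells.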
(qHTS replaces the single test concentration by a dilution series.)

The target of test [4] is Atrial natriuretic peptide receptor 1 (Homo sapiens) (UniProt P16066). Put plainly: Natriuretic polypeptide receptor (hNpr1) antagonism - Pilot screen (AID 1347049; calls by dose curve;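 also: agonist-evoked cGMP luminescence read 20 min after hNppA addition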; also: potency is read from the fitted curve at half-maximal effect). In a few lines: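 Readout is cGMP-driven firefly luciferase luminescence in HEK293 cells carrying hNpr1 and a PDE5-domain GloSensor, read before and 20 min after 0.1 nM hNppA stimulation. Cells had 2% substrate reagent for 2 h and test compound for 30 min.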
Sequence of Atrial natriuretic peptide receptor 1 (Homo sapiens) (P16066 whole entry, looked up): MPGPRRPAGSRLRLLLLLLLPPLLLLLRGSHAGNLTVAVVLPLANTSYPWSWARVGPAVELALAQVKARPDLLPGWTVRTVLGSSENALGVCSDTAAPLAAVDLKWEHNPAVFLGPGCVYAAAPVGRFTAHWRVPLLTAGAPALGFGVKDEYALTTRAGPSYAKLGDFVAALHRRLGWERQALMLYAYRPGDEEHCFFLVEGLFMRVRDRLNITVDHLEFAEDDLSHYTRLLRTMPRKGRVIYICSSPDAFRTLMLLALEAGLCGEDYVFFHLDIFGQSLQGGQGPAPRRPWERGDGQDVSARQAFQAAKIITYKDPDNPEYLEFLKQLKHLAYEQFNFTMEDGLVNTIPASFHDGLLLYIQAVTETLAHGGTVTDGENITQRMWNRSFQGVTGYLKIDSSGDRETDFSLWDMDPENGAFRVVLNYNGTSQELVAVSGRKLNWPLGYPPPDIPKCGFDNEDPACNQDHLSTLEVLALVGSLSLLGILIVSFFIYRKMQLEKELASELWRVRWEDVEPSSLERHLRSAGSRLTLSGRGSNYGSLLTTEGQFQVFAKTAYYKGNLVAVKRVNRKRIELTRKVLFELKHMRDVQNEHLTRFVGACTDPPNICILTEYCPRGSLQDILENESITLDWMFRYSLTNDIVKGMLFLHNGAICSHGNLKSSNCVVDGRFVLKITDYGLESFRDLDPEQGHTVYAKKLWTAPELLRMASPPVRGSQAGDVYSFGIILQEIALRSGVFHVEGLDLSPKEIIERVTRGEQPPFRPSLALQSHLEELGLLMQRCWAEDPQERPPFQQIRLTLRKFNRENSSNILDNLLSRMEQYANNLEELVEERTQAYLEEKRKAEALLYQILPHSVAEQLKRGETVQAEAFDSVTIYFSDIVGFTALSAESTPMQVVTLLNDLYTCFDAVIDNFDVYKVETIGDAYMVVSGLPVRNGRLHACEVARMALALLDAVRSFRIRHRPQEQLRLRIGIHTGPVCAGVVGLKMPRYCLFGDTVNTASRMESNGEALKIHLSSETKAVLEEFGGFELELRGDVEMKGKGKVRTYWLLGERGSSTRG

Test [5] addresses Atrial natriuretic peptide receptor 2 (Homo sapiens) (UniProt P20594). Nature of the test: Natriuretic polypeptide receptor (hNpr2) antagonism - Pilot subtype selectivity assay (AID 1347050; calls by dose curve; also: potency is read from the fitted curve at half-maximal effect). In a few lines:
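Pilot selectivity screen against hNpr2: HEK293 cGMP-sensor cells are treated with LOPAC1280 compounds, then with hNppC peptide at 1 nM final. The cGMP-driven luminescence change over 20 min at room temperature is the read-out.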

Test [6] in a line: NS1 protein of Zika virus - qHTS assay to identify small molecule inhibitors in human HEK 293 cells (AID 1347053).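 Also: series mostly up to about 46 µM; plate controls were infected untreated cells for no effect and uninfected cells for full effect; nearly all actives have a fitted effect of over 55% in size.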 An outline of the steps: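 HEK 293; 20 h pre-culture, 37 C/5% CO2; cpd 1 h pre-infection; ZIKV MR766, MOI = 0.5, 24 h, 37 C; TR-FRET NS1 readout (two anti-NS1 Abs); norm. to no-virus vs infected.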
Test [7] deals with T1, Hexokinase-4 (Homo sapiens) + Glucokinase regulatory protein (Homo sapiens). Put plainly: qHTS assay for inhibitors of recombinant human GCK-GKRP interaction: ADP-Glo assay (AID 743206).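 Also: plate controls were DMSO plus enzyme for no effect and no enzyme for full effect.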 An outline of the steps:
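GST-GCK and FLAG-GKRP (15 nM each in the dispensed mix, with 2 uM S6P) react with 0.4 mM ATP and 5 mM glucose (final) in Hepes pH 7.6 for 60 min at room temperature. ADP is measured by ADP-Glo luminescence.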

Test [8] is described as follows: Natriuretic polypeptide receptor (hNpr1) antagonism - Pilot counterscreen GloSensor control cell line (AID 1347045; calls by dose curve; also: potency is read from the fitted curve at half-maximal effect). In a few lines: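 This counterscreen uses HEK293 cells expressing the GIP/pGS-40F cGMP biosensor. Compound-treated cells are challenged with 50 uM sodium nitroprusside, and the luciferase signal is compared before and after stimulation.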
On the technique in general: Counterscreens check selectivity or assay interference.

Test [9] is described as follows: qHTS assay for cell viability of HEK293 cells (AID 743288). Also: % is scaled to controls: 0 for no effect and ±100 for the full control effect; nearly all actives have a fitted effect of over 50% in size. Particulars: ATP luminescence (CellTiter-Glo), 18 h; max response: hits give low values. An outline of the steps: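 HEK293 parental, 2,000 cells/well; ≥5 h pre-incubation 37 C; pintool compound addition; 18 h, 37 C; CellTiter-Glo 30 min RT; luminescence read.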
A short description of test [10]: qHTS assay for cell viability of the p53RE-bla HCT-116 cell line (AID 743292). Also: % is scaled to controls: 0 for no effect and ±100 for the full control effect; nearly all actives have a fitted effect of over 55% in size. An outline of the steps: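 CellSensor p53RE-bla HCT-116 cells (4,000/well) pre-incubated 5 h at 37 C, then exposed to compounds in DMSO for 16 h at 37 C. Viability read as ATP content by CellTiter-Glo luminescence after 30 min at room temperature.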

Sequence of Atrial natriuretic peptide receptor 2 (Homo sapiens) (P20594 whole entry, looked up): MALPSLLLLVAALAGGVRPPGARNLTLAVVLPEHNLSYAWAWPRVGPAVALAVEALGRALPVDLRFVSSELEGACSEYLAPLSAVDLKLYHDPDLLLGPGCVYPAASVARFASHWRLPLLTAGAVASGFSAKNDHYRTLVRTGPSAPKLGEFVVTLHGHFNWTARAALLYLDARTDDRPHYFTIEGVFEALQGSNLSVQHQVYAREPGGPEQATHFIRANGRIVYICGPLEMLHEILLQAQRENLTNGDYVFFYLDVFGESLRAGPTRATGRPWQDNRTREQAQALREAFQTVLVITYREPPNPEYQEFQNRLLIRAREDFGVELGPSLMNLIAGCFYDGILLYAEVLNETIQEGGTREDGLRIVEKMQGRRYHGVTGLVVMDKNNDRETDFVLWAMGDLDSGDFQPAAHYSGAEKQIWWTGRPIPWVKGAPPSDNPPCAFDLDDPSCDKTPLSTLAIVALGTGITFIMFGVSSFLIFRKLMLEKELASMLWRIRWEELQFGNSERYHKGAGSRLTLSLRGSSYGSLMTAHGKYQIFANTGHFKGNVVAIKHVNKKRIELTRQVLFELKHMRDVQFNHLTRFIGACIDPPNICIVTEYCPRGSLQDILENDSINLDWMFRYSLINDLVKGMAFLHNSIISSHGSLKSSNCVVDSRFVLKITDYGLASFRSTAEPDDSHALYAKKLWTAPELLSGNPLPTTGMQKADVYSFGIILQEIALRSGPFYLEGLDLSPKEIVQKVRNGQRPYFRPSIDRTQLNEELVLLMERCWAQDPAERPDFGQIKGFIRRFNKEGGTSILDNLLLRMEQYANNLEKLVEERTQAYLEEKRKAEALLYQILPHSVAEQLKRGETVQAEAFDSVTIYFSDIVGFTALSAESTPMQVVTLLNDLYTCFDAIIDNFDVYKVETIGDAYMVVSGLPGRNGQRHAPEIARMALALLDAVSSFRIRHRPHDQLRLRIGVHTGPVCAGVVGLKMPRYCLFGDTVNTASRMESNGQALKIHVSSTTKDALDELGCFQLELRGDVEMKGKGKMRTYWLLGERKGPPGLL

Consider `CC(C)C[C@H](NC(=O)C1OC1C(=O)O)C(=O)NCCCCN=C(N)N` (stereo partly specified), for which the Potency entry in test [1], in [3], in [4], in [5] and in test [6] was “inactive” each time. Besides, in [2], the max response is -4.29%.

For the compound `N#C/C(=C\c1ccc(O)c(O)c1)C(=O)NCCc1ccccc1`, the Potency entry in test [7], in test [1], in [3], in test [8], in [5] and in [6] was “inactive” in each case. Moreover, in test [2], the max response was 5.86%.

With `O=C(O)C1CCCNC1` (stereo unspecified), the Potency entry in test [7], in [1], in [3], in [8], in test [4] and in [5] was “inactive” in each case. Also, the Potency entry in test [6] is “inactive”. In addition, the max response in test [2] is 20.9%.

For `O=[N+]([O-])c1cccc2cn[nH]c12`, the Potency entry in test [7], in test [1], in test [3], in test [8], in [4] and in test [5] was “inactive” throughout. In addition, the Potency entry in [6] is “inactive”. Besides, the max response in test [2] was 8.31%.

For `CC(=O)C(C)=O`, the Potency entry in [7], in test [1], in test [10], in test [3], in [8] and in test [6] was “inactive” in each case. For the same compound, the max response was 0.793% in [2] and -4.3% in test [9].

Turning to `CN(C)C(=O)/N=N/C(=O)N(C)C`, the Potency result in [7], in [1], in test [3], in [4], in [5] and in test [6] was “inactive” throughout. Further, in test [2], the max response was -1.96%.

`CC[n+]1c(/C=C/C=C2/N(C)c3ccccc3C2(C)C)sc2ccccc21`: the Potency result in test [7] and in test [3] was “inactive” each time. Further, the Potency in test [8] and in test [5] was 0.233 µM (active) each time.

For the compound `S=C(S)N1CCCC1`, the Potency entry in test [7], in test [1] and in test [3] was “inactive” throughout. Moreover, the Potency is 7.36 µM (active) in test [8] and 9.53 µM (active) in [4].

As for `c1ccc(C(NCCNC(c2ccccc2)c2ccccc2)c2ccccc2)cc1`, the Potency result in test [1] and in [3] was “inactive” each time. The Potency in test [8] is 13.1 µM (active).

As to `CC(C)C[C@H](NC(=O)[C@H](O)[C@H](N)Cc1ccccc1)C(=O)O`, the Potency entry in test [7], in test [1], in [3], in [8], in test [4] and in test [5] was “inactive” each time. In [6], the Potency entry was “inactive”. The max response in test [2] was 2.38%.

For `Cc1nc2c(OCc3ccccc3)cccn2c1CC#N`, the Potency entry in test [7], in test [1], in test [3], in test [8] and in test [6] was “inactive” throughout. In addition, the max response in test [2] was 18.4%.

Take `CCCCCC[C@@H]([C@@H](C)O)n1cnc2c(N)ncnc21`: the Potency result in test [7], in test [1], in [3], in test [8], in [4] and in [5] was “inactive” each time. Also, in test [6], the Potency entry was “inactive”.

`Cc1ccc([N+](=O)[O-])cc1S(=O)(=O)N(C)C`: the Potency entry in test [7], in test [1], in test [3], in test [8], in test [4] and in [5] was “inactive” each time. The Potency entry in test [6] was “inactive”. In addition, the max response in test [2] is 4.81%.

`COc1cc(CNC(=O)CCCCCCC(C)C)ccc1O`: the Potency result in test [7], in [1], in test [3], in [8], in test [4] and in test [5] was “inactive” throughout. Moreover, in [6], the Potency result was “inactive”.

Regarding `CC(=O)O[C@H]1CC2(C)[C@@H](C[C@@H](O)[C@H]3[C@@]4(C)CC[C@@H](O)[C@@H](C)[C@@H]4CC[C@@]32C)C1=C(CCC=C(C)C)C(=O)O` (stereo partly specified), the Potency entry in test [7], in [1], in [3], in test [8], in [4] and in test [5] was “inactive” in each case. The max response in [2] is 12.4%.

With `CSc1nc(N)c2ncn([C@@H]3O[C@H](COP(=O)(O)OP(=O)(O)O)C(O)[C@H]3O)c2n1` (stereo partly specified), the Potency result in test [7], in [3], in test [8], in test [4], in [5] and in test [6] was “inactive” throughout. The max response in [2] is 18.1%.
